Results reported in PubChem BioAssay (NCATS).
Results filed as inconclusive are left out. Active and inactive are the calls of the source. Calls come from the whole dose curve; as a rule, active = well fitted curve in the direction sought with a large enough effect; inconclusive = small, poorly fitted or top-dose-only effect, or another doubt; inactive = no such curve, though single readings can be large; an effect the other way counts as inactive or inconclusive.

Tests used:
[1] = biological target: Glutathione peroxidase 1 (Homo sapiens) (UniProt P07203); test: Primary qHTS Assay for Inhibitors of Recombinant Selenoprotein Glutathione Peroxidase 1 (GPX1) (AID 1845191); note: nearly all actives have a fitted effect of over 65% in size; note: potency is the fitted concentration of half-maximal effect; for activity, negative = inhibition: % is set by controls: 0 for no effect and ±100 for the full control effect
Procedure, shortened: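 GR-coupled readout: NADPH consumption tracked by fluorescence, ex 340/em 450 nm, at t=0 and after 15 min at RT. Final mix 10 nM GPX1, 1 mM GSH, 0.5 mM CHP, 0.5 mM NADPH, 100 nM GR, 0.01% BSA, following 30 min enzyme–compound preincubation.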

[2] = biological target: Phospholipid hydroperoxide glutathione peroxidase GPX4 (Homo sapiens) (UniProt P36969); test: Primary qHTS Assay for Inhibitors of Recombinant Selenoprotein Glutathione Peroxidase 4 (GPX4) (AID 1845192); note: nearly all actives have a fitted effect of over 65% in size; note: potency is the fitted concentration of half-maximal effect; for activity change, negative = inhibition: series mostly up to about 50 µM; % is set by controls: 0 for no effect and ±100 for the full control effect
Procedure, shortened: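 Steps: GPX4 plus compound, 30 min RT; add GR/GSH/NADPH master mix; start with cumene hydroperoxide; read 340/450 nm fluorescence at 0 and 15 min. Finals were 200 nM GPX4, 1 mM GSH, 0.5 mM CHP, 0.5 mM NADPH, 100 nM GR.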

[3] = biological target: Luciferin 4-monooxygenase (Photinus pyralis) (UniProt P08659); test: Primary firefly luciferase (FLuc) qHTS assay for identification of artifact compounds. (AID 1845220); note: nearly all actives have a fitted effect of over 60% in size; note: potency is the fitted concentration of half-maximal effect;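 for activity change, negative = inhibition: series mostly up to about 54 µM; plate controls were DMSO vehicle for no effect and no enzyme for full effect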
Procedure, shortened: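 Enzymatic FLuc inhibition assay: compounds pre-exposed to luciferin/ATP (10 uM each) for 15 min, then purified P. pyralis enzyme at 10 nM added. Read-out: luminescence at 5 min.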

[4] = Primary fluorescence-based thiol-reactive (MSTI) qHTS assay for identification of artifact compounds. (AID 1845221); note: nearly all actives have a fitted effect of over 65% in size; note: potency is the fitted concentration of half-maximal effect;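 for activity change, negative = thiol reactive: series mostly up to about 54 µM; thiol-reactive compounds lower the probe fluorescence signal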
Procedure, shortened: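 Thiol-reactive compounds detected by quenching of 4 uM MSTI fluorescence (525/598 nm) after 1 h room-temperature dark incubation in PBS pH 7.4, 2% DMSO. qHTS titration; percent inhibition Hill-fitted against Acetyl-MSTI/MSTI controls.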

[5] = system: Nanoluciferase (engineered Oplophorus gracilirostris luciferase); test: Primary Nanoluciferase (NLuc) qHTS assay for identification of artifact compounds. (AID 1845222);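 note: NLuc secreted into diluted conditioned medium of S16 cells; series mostly up to about 54 µM; 0% = DMSO and -100% = no enzyme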
Procedure, shortened: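 S16 cell supernatant NLuc, 1:55; cpds qHTS; 15 min RT dark; Nano-Glo substrate 1:100, 5 min; luminescence; Hill fit of % inhibition.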

[6] = Primary redox qHTS assay for identification of artifact compounds. (AID 1845223);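 note: 0% = DMSO and 100% = reference compound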
Procedure, shortened: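 Redox-cycling detection via DTT (250 uM final) oxidation coupled to Amplex Red (25 uM)/HRP (250 mU/mL) in HBSS. 15 min preincubation plus 30 min after DTT, room temperature. Ex/Em 525/598 nm; 4-parameter Hill fit against DMSO and 10 uM DA3003.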

Chain of Phospholipid hydroperoxide glutathione peroxidase GPX4 (Homo sapiens) (P36969 whole entry, looked up): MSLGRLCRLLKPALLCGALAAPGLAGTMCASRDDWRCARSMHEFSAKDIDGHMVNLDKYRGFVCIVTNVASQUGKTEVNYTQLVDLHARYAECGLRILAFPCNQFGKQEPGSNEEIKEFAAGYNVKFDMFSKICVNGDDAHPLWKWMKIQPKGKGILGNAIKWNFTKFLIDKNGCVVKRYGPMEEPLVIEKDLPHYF
Chain of Glutathione peroxidase 1 (Homo sapiens) (P07203 whole entry, looked up): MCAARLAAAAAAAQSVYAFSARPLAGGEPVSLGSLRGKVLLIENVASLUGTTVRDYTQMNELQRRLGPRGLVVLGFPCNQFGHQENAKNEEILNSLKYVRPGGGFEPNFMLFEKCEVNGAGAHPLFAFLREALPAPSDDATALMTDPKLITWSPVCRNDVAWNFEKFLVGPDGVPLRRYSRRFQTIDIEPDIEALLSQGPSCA

Cc1csc2c(N[C@@H](C)CN3CCN(S(=O)(=O)c4ccc(Cl)c(Cl)c4)CC3)ncnc12
inactive: Potency [1] | Potency [2] | Potency [3] | Potency [4] | Potency [5] | Potency [6]

C=C1C(=O)OC2/C=C(\COC(C)=O)CC/C=C(\C=O)CC(OC(=O)C(C)CC)C12 (configuration not stated)
inactive: Potency [1] | Potency [2] | Potency [3] | Potency [4] | Potency [5] | Potency [6]

CCC(C)C(=O)O[C@H]1[C@@H](OC(=O)c2ccoc2)C[C@](C)(O)[C@]23OC(C)(C)[C@H](C[C@H](OC(=O)c4ccoc4)[C@]12COC(C)=O)[C@H]3OC(C)=O (some centres not stated)
inactive: Potency [1] | Potency [2] | Potency [3] | Potency [4] | Potency [5] | Potency [6]

Cc1ccc(NC(=O)N2CCN(c3nc(N)nc4sc(-c5cccnc5)nc34)CC2)cc1
active: Potency [1] 14.3 µM | Potency [2] 2.55 µM
inactive: Potency [3] | Potency [4] | Potency [5] | Potency [6]

C[C@@H]1C[C@H]2O[C@@]3(O[C@@H]2C(C)(C)O)C(O)[C@@]2(C)C4CCC5C(C)(C)[C@@H](O[C@H]6OC[C@H](O)[C@@H](O)[C@@H]6O)CC[C@@]56C[C@@]46CC[C@]2(C)C13 (some centres not stated)
inactive: Potency [1] | Potency [2] | Potency [3] | Potency [4] | Potency [5] | Potency [6]

CC1(C)CN(C(=O)c2ccc(-c3cccc4nc(NC(=O)C5CC5)nn34)cc2)C1
inactive: Potency [1] | Potency [2] | Potency [3] | Potency [4] | Potency [5] | Potency [6]

Clc1ccc(Nc2nc3ccccc3c3nc(C4CCCCC4)[nH]c23)cc1Cl
inactive: Potency [1] | Potency [2] | Potency [3] | Potency [4] | Potency [5] | Potency [6]

Nc1nc(Cl)nc2c1ncn2C1OC(CO)C(O)C1F (configuration not stated)
inactive: Potency [1] | Potency [2] | Potency [3] | Potency [4] | Potency [5] | Potency [6]

O=c1[nH]c2ccccc2n1CCN1CCN(c2cccc(C(F)(F)F)c2)CC1
inactive: Potency [1] | Potency [2] | Potency [3] | Potency [4] | Potency [5] | Potency [6]

Cc1cc(-c2nc(-c3ccc(OC(F)(F)F)cc3)no2)nn1Cc1ccnc(N2CCN(C3CC3)CC2)c1
inactive: Potency [1] | Potency [2] | Potency [3] | Potency [4] | Potency [5] | Potency [6]

CC(=O)Nc1cccc(Nc2ncnc(N3CCC(OCc4ccc(OC(F)(F)F)cc4)CC3)n2)c1C
inactive: Potency [1] | Potency [2] | Potency [3] | Potency [4] | Potency [5] | Potency [6]

C=C1CC[C@@H]2[C@](C)(CO)[C@H](O)CC[C@@]2(C)[C@@H]1CC(=O)C1=CCOC1=O
inactive: Potency [1] | Potency [2] | Potency [3] | Potency [4] | Potency [5] | Potency [6]

CC(CCC1(O)OC2CC3C4CC=C5CC(O[C@@H]6O[C@H](CO)[C@@H](O[C@@H]7O[C@@H](C)[C@H](O)[C@@H](O)[C@H]7O)[C@H](O)[C@H]6O[C@@H]6O[C@@H](C)[C@H](O)[C@@H](O)[C@H]6O)CCC5(C)C4CCC3(C)C2C1C)CO[C@@H]1O[C@H](CO)[C@@H](O)[C@H](O)[C@H]1O (some centres not stated)
inactive: Potency [1] | Potency [2] | activity change, negative = inhibition [3] -3.06% [at 11.6 µM] | activity change, negative = thiol reactive [4] 218% [at 11.5 µM] | activity, negative = inhibition [5] 2.85% [at 11.6 µM] | redox activity (% of DA3003) [6] 12.7% [at 11.5 µM]

C=C1CC[C@@H]2[C@](C)(CO)[C@H](O)CC[C@@]2(C)[C@@H]1C/C=C1/C(=O)OCC1O (some centres not stated)
inactive: Potency [1] | Potency [2] | Potency [3] | Potency [4] | Potency [5] | Potency [6]

O=C(Nc1ccc(Cl)cc1)c1ccccc1NCc1ccncc1
inactive: Potency [1] | Potency [2] | Potency [3] | Potency [4] | Potency [5] | Potency [6]

Cc1cc(C)nc(SCC(=O)Nc2ncc(Cc3cccc4ccccc34)s2)n1
inactive: Potency [1] | Potency [2] | Potency [3] | Potency [4] | Potency [5] | Potency [6]

O=C(NCCCCN1CCN(c2cccc(Cl)c2Cl)CC1)c1cc2ccccc2s1
inactive: Potency [1] | Potency [2] | Potency [3] | Potency [4] | Potency [5] | Potency [6]

CC(C)(C)c1ccc(-c2nc3c(N4CCN(Cc5ccc6nccnc6c5)CC4)cccc3[nH]2)cc1
inactive: Potency [1] | Potency [2] | Potency [5] | Potency [6]
active: Potency [3] 1.51 µM | Potency [4] 6.7 µM

COc1ccc(CNCc2cccc3ccccc23)cc1
inactive: Potency [1] | Potency [2] | Potency [3] | Potency [4] | Potency [5] | Potency [6]

CC1(C)C2CCC(CO[C@@H]3O[C@H](CO[C@@H]4OC[C@](O)(CO)[C@H]4O)[C@@H](O)[C@H](O)[C@H]3O)C1C2 (some centres not stated)
inactive: Potency [1] | Potency [2] | Potency [3] | Potency [4] | Potency [5] | Potency [6]

COc1ccc2c(NC(=O)Nc3cccc(C(F)(F)F)n3)ccnc2c1
inactive: Potency [1] | Potency [2] | Potency [3] | Potency [4] | Potency [5] | Potency [6]

CC(C)NCCCn1c(Sc2cc3c(cc2I)OCO3)nc2c(N)ncnc21
inactive: Potency [1] | Potency [2] | Potency [3] | Potency [4] | Potency [5] | Potency [6]

Cc1ccccc1C(C(=O)NC1CCCCC1)N(C(=O)Cn1cnc2ccccc21)c1cccc(F)c1 (configuration not stated)
inactive: Potency [1] | Potency [2] | Potency [3] | Potency [4] | Potency [5] | Potency [6]

CN(C)CCOc1cc(NS(=O)(=O)c2c(Cl)cc(C(F)(F)F)cc2Cl)ccc1Cl
inactive: Potency [1] | Potency [2] | Potency [3] | Potency [4] | Potency [5] | Potency [6]

COC(=O)C[C@H]1C(C)(C)[C@H](OC(=O)c2ccccc2)C2CC3=C4CC(=O)O[C@@H](c5ccoc5)[C@]4(C)CCC3[C@@]1(C)C2=O (some centres not stated)
inactive: Potency [1] | Potency [2] | Potency [3] | Potency [4] | Potency [5] | Potency [6]

Cn1c(=O)c2c(ncn2Cc2ccc(C(C)(C)C)cc2)n(C)c1=O
inactive: Potency [1] | Potency [2] | Potency [3] | Potency [4] | Potency [5] | Potency [6]

CCS(=O)c1nc(-c2cccc(OCc3ccccc3)c2)cc(C(F)(F)F)n1 (configuration not stated)
inactive: Potency [1] | Potency [2] | Potency [3] | Potency [4] | Potency [5] | Potency [6]

FC(F)(F)c1ccccc1-c1cc(C(F)(F)F)c2nc(C3=NOC4(CCCCC4)C3)[nH]c2c1
inactive: Potency [1] | Potency [2] | Potency [3] | Potency [4] | Potency [5] | Potency [6]

C1=Cc2ccccc2C(=C2CCN(CCCCc3nn[nH]n3)CC2)c2ccccc21
inactive: Potency [1] | Potency [2] | Potency [3] | Potency [4] | Potency [5] | Potency [6]

C=C1C(=O)OC2C3=C(C)C(=O)CC3C(C)CC(O)C12 (configuration not stated)
active: Potency [4] 11.9 µM
inactive: Potency [1] | Potency [2] | Potency [3] | Potency [5] | Potency [6]

C=C1CC[C@@H](O)[C@]2(C)C[C@H]3OC(=O)C(=C)[C@H]3CC12 (some centres not stated)
inactive: Potency [1] | Potency [2] | Potency [3] | Potency [4] | Potency [5] | Potency [6]

Cc1csc(N(C(=O)CSc2ccc(-c3ccccc3)nn2)C2CC2)n1
inactive: Potency [2] | Potency [3] | Potency [4] | Potency [5] | Potency [6]
active: Potency [1] 20.2 µM

CC(=O)O[C@@H]1CC2C(/C=C(\C)C(=O)[C@@]3(O)C[C@@H](C)[C@H](OC(=O)c4ccccc4)C3/C=C/1C)C2(C)C (some centres not stated)
inactive: Potency [1] | Potency [2] | Potency [3] | Potency [4] | Potency [5] | Potency [6]

O=C(Nc1cccnc1)c1cc(-c2ccnc(F)c2)ccc1OCc1ccccc1
inactive: Potency [1] | Potency [2] | Potency [3] | Potency [4] | Potency [5] | Potency [6]

CCCC(Nc1nc(-c2ccc(NC(=O)NCC)c(OC)c2)ncc1C)c1cccnc1 (configuration not stated)
inactive: Potency [1] | Potency [2] | Potency [3] | Potency [4] | Potency [5] | Potency [6]

CN1CCN(S(=O)(=O)c2ccc(-c3cnc(N)c(C(=O)Nc4cccnc4)n3)cc2)CC1
inactive: Potency [1] | Potency [2] | Potency [3] | Potency [4] | Potency [5] | Potency [6]

O=C(O)c1ccc(S(=O)(=O)N(Cc2ccc(OC(F)(F)F)cc2)c2ncc(C(F)(F)F)cc2Cl)cc1
inactive: Potency [1] | Potency [2] | Potency [3] | Potency [4] | Potency [5] | Potency [6]

CCCCc1c(-c2ccc(OC)cc2)[nH]c2nccnc12
inactive: Potency [1] | Potency [2] | Potency [3] | Potency [4] | Potency [5] | Potency [6]

CC(C)CCNc1ncccc1C(=O)N1CCN(Cc2ccccc2)CC1
inactive: Potency [1] | Potency [2] | Potency [3] | Potency [4] | Potency [5] | Potency [6]

CC(C)/C=C1\NC(=O)C(C(C)C)n2c1nc1ccccc1c2=O (configuration not stated)
inactive: Potency [1] | Potency [2] | Potency [3] | Potency [4] | Potency [5] | Potency [6]

C=C1C(=O)O[C@@H]2C[C@H](C)[C@@H]3CC(=O)C(C)=C3C[C@H]12
inactive: Potency [1] | Potency [2] | Potency [3] | Potency [4] | Potency [5] | Potency [6]

CCOc1cccc(NC(=O)c2ccc(N3CCCC3)c(C(F)(F)F)c2)c1
inactive: Potency [1] | Potency [2] | Potency [3] | Potency [4] | Potency [5] | Potency [6]

COc1c2c(nc3occc13)C(CC=C(C)C)(OC)C(O)CC2 (configuration not stated)
inactive: Potency [1] | Potency [2] | Potency [3] | Potency [4] | Potency [5] | Potency [6]

CCN(Cc1cc(Nc2nc(C)cn3c(-c4cn[nH]c4)cnc23)sn1)C(C)(C)CO
inactive: Potency [1] | Potency [2] | Potency [3] | Potency [4] | Potency [5] | Potency [6]

O=C(C(Cc1cccc(C(F)(F)F)c1)NS(=O)(=O)c1cc(F)c2c(c1)CCNC2)N1CCCC1 (configuration not stated)
inactive: Potency [1] | Potency [2] | Potency [3] | Potency [4] | Potency [5] | Potency [6]

O=c1cc(N2CCOCC2)nc2c3ccccc3ccn12
inactive: Potency [1] | Potency [2] | Potency [3] | Potency [4] | Potency [5] | Potency [6]

Fc1ccc(-c2nc(-c3ccccc3F)[nH]c2-c2ccncc2)cc1
inactive: Potency [1] | Potency [2] | Potency [3] | Potency [4] | Potency [5] | Potency [6]
